# Screening results (PubChem BioAssay)
# KCNH2 3.1 inh = KCNH2 3.1 (human) potassium channel inhibition. U2OS KCNH2 3.1, thallium flux FluxOr; stronger effect = lower value. activity change, % (tested at about 1.8 µM). actives 0.95% (n = 340,000). AID 720553;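 active means maximum activity change below -70%; inconclusive means maximum activity change from -70% to -50%; inactive means maximum activity change above -50%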;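 further: thallium influx rate constant from kinetic fluorescence after stimulation buffer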
#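 Thallium flux via FluxOr fluorescence (Red40 quencher, 45 min loading) in U2OS cells virally expressing the KCNH2 3.1 isoform (1.77 x 10^8 /mL virus, overnight at 37 C). Rate constants from 2-min kinetic reads post-stimulation, normalised to positive and negative controls.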
# TRPML1 blocker = inhibitors of human TRPML1 channel. Q9GZU1. TRPML1-inducible cells, Ca2+ dye fluorescence, FDSS; stronger effect = lower value; inhibition of EC80 agonist-evoked calcium signal. activity change, negative = inhibition, % (no concentration beside the values). actives 0.02% (n = 390,000). AID 624415; in the data active means activity change below about -50%; inconclusive means between about -30% and that limit;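 further: stimulus is agonist 54-4 at its EC80 concentration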
#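 TRPML1-DL cells, Tet-induced overnight (~16 h, 37 °C) at 1,500 cells/well, were loaded with Ca8 no-wash dye plus quencher for 45-90 min at room temperature. Compounds were pinned during FDSS kinetic reading; agonist 54-4 at EC80 (4 uM final) then added.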
# TRPV1 PAM = human TRPV1 potentiation; Q8NER1; TRPV1-expressing cells, Fluo-8 calcium influx, capsaicin EC20 potentiation; potentiation, % at 8.33 µM; actives 0.02% (n = 320,000); AID 540277; in the data active means potentiation above about 80%; inconclusive means between about 30% and that limit
#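 TRPV1-expressing cells were cultured overnight at 35.5C and loaded with Fluo-8 calcium dye for 40 to 90 min at room temperature. After a 10 s baseline, compound was added and calcium influx was read kinetically for 3 min (ex 480/em 520 nm).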
# TRPV1 ag = human TRPV1 agonism; Q8NER1; AID 540275; actives 0.19% (n = 320,000); TRPV1-expressing cells, Fluo-8 calcium influx, agonist mode; activation, % at 8.33 µM; in the data active means activation above about 80%; inconclusive means between about 30% and that limit
#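 Cells expressing TRPV1 were dye-loaded with Fluo-8 and read kinetically: 10 s baseline, 3 min after compound (agonist portion), then 2 min after EC20 capsaicin (allosteric enhancer portion). Calcium-bound dye fluorescence at 480/520 nm.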
# TRPML1 agonist = activates the human TRPML1 channel | TRPML1-expressing cells, Ca2+ dye fluorescence, FDSS | activation, % (concentration not given with the values) | actives 0.12% (n = 410,000); in the data active means activation above about 50%; inconclusive means mostly about 30% to 49%
#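 Cells: TRPML1-DL, 1X Tet inducer, ~16 h at 37 degrees C/5% CO2. Dye: ABD Ca8 no-wash + quencher, 45-90 min RT. Read: 10 s baseline, compound add, 110 s agonist phase; 54-4 EC80 (4uM final), 110 s antagonist phase.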
# hERG WT inh = inhibitors of human wildtype KCNH2 potassium channel; AID 720551; actives 0.37% (n = 340,000); Q12809; activity change, % at 1.84 µM; U2OS, BacMam KCNH2, thallium flux FluxOr; stronger effect = lower value;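 active means maximum activity change below -70%; inconclusive means maximum activity change between -70% and -50%; inactive means maximum activity change above -50%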
#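 U2OS cells were transduced with wild-type KCNH2 virus (2.03 x 10^8 / mL) for 4 h at room temperature, then cultured overnight at 37 C. Thallium flux was read with FluxOr dye. Rate constants were normalized to DMSO controls.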
# A number is an active result; – = inactive; ? = inconclusive; · = no result given. Rows were chosen to be rich in hits. Some 1.3% of all compounds tested hit in one or more screens of this group.
SMILES,KCNH2 3.1 inh,TRPML1 blocker,TRPV1 PAM,TRPV1 ag,TRPML1 agonist,hERG WT inh
CCn1c(=O)c2c(nc3n2CCCN3CCc2ccc(OC)c(OC)c2)n(C)c1=O,-71.9,–,–,–,–,–
O=C(Nc1ccc(C(=O)N2CCCCC2)cc1)c1ccc(Br)cc1,–,–,–,–,–,–
CCCCCC(=O)NC(=S)Nc1ccc(N2CCCCC2)c(Cl)c1,–,–,–,–,–,–
O=C(NC1CC2CCC(C1)N2Cc1ccccc1)c1cccc(F)c1 (configuration not stated),–,–,–,–,–,–
Cn1cc(CN2CCN(Cc3ccccc3)CC2)c(-c2cccc(Cl)c2)n1,-98.9,–,–,–,–,–
Cc1cc2nccc(C)c2cc1C,·,·,·,·,–,·
CC(C)c1ccc(NC(=O)c2cc3c(=O)oc4ccccc4c3s2)cc1,·,–,·,·,–,·
COc1ccc(CN2CCC(C(=O)c3ccc(Cl)cc3)CC2)cc1,-96.9,·,–,–,·,-110.2
O=C(Nc1ccnn1C1CCN(C/C=C/c2ccccc2)CC1)c1ccccc1Cl,-107,–,–,–,–,-107
CCOC(=O)c1cc(-c2ccc(F)cc2)n(CCC(=O)Nc2nc3ccc(OC)cc3s2)c1C,·,–,·,·,–,·
CCOC(=O)c1cn(CC#N)c2cc(F)c(F)cc2c1=O,–,–,–,–,–,-70.3
COc1cc(/C=C/C(=O)OCC(=O)NC2CCS(=O)(=O)C2)ccc1OC(F)F (configuration not stated),-167,–,–,–,–,–
COc1ccc(-c2cnnc(N/N=C/c3ccc(-c4ccc([N+](=O)[O-])cc4)o3)n2)cc1,-148.6,–,–,–,–,–
CCOc1ccc(-c2c(C)nn3c(C)c(C(=O)NCC(C)c4ccccc4)cnc23)cc1OCC (configuration not stated),·,–,·,·,–,·
O=C1NC2(CCCCCC2)C(=O)N1Cc1ccc(Cl)cc1Cl,–,–,–,?,–,–
COc1ccc(OC)c(C2C(C(=O)Nc3ccc(C)cc3)=C(C)Nc3nnnn32)c1 (configuration not stated),·,–,·,·,–,·
COc1cccc(NC(=O)C(C)n2c(=O)cc(C(F)(F)F)c3c(C)nn(C)c32)c1 (configuration not stated),·,–,·,·,–,·
COc1cccc(Nc2ccc3cc(S(=O)(=O)N4CCC(C)CC4)ccc3n2)c1,·,–,·,·,–,·
CCCn1c(N2CCN(C(=O)/C=C/C(=O)O)CC2)nc2ccccc21,–,–,–,–,–,–
Cc1cccc(N2CCN(C(=O)c3cnn(-c4ccc(F)cc4F)c3C3CCN(C(=O)OC(C)(C)C)CC3)CC2)c1C,·,-63,·,·,93,·
Cc1ccc(S(=O)(=O)N2C[C@H]3C(=O)C[C@@H](c4ccccc4)N(S(=O)(=O)c4ccc(C)cc4)[C@H]3C[C@H]2c2cccc(C)c2)cc1,·,?,·,·,93.1,·
Cn1nnnc1SCC(=O)NC1CCCCC1,–,–,–,–,–,–
CCCN1C(=O)/C(=C/c2ccc(N3CCOCC3)cc2)NC1=S,–,–,–,?,–,–
C=CCOc1c(Br)cc(CNc2ccc(NC(=O)CCC)cc2)cc1OCC,–,–,–,–,–,–
CS(=O)(=O)N1CCc2cc(C(=O)Nc3ccc(Cl)cc3)ccc21,–,–,–,84.1,–,–
SMILES,KCNH2 3.1 inh,TRPML1 blocker,TRPV1 PAM,TRPV1 ag,TRPML1 agonist,hERG WT inh
CCOc1ccc(/C=C/c2cc[n+](C)c3ccccc23)cc1OCC,·,·,·,·,–,·
CCCC(=O)N(CCN1CCOCC1)c1nc2c(OC)ccc(C)c2s1,–,–,–,–,–,–
COc1ccc(S(=O)(=O)N2CCN(CC(=O)Nc3cc(Cl)ccc3Cl)CC2)cc1,-85.1,–,–,–,–,–
OC(Cc1nc2ccccc2[nH]1)c1ccccc1Cl (configuration not stated),-73.5,–,–,–,–,–
COc1cc(/C=C/C(=O)c2ccc3c(c2)OCO3)cc(Cl)c1O,–,–,–,?,56,–
Cc1ccc(NC(=O)N2CCN(C(=O)c3ccco3)CC2)cc1Cl,–,–,–,–,–,–
CCN(CC)C(=O)CSc1nc2c(sc(=S)n2-c2ccccc2)c(=O)n1Cc1ccco1,-78.2,–,–,–,–,–
CC1CCc2c(sc3nc(CN4CCN(S(=O)(=O)c5ccccc5[N+](=O)[O-])CC4)[nH]c(=O)c23)C1 (configuration not stated),-73.4,–,–,–,–,–
Cc1cccc(C)c1NC(=O)c1ccc(-c2ccc(Cl)cc2Cl)o1,–,–,–,–,–,–
COc1cccc(/C=C/c2ccnc3ccccc23)c1OC,·,·,·,·,–,·
CCCN1C(=O)/C(=C/c2ccc(N3CCCC3)c(C)c2)NC1=S,?,–,·,·,67.1,–
Cc1ccc(N2C(=O)c3cccc4c([N+](=O)[O-])ccc(c34)C2=O)c2cccnc12,-98.2,–,–,–,–,–
CCOc1ccc(C2c3cc(OC)c(OC)cc3CC(=O)N2c2ccccc2)cc1 (configuration not stated),–,-50.7,–,–,–,–
COc1ccc(C(=O)C2CCCN(Cc3cc(C)c(O)c(C)c3)C2)c(OC)c1 (configuration not stated),–,–,–,–,–,–
Cc1oc(-c2ccc(Cl)cc2)nc1CN1CCC(C(=O)N2CCc3ccccc3C2)CC1,-78.2,–,–,–,–,?
Cc1ccc(Cl)cc1N(C)C(=O)c1cc2ccc3cccnc3c2[nH]1,·,–,·,·,–,·
Cc1nc(SCC(=O)N2CCCC2=O)c2c(C)c(C)sc2n1,–,–,·,·,–,-90
Fc1ccc(NC(=S)NCc2cccnc2)cc1,–,–,–,–,–,–
N#CC(C#N)=Cc1ccc(NC(=O)c2ccc(Br)cc2)cc1,–,–,–,113,–,–
O=C(/C=C/c1ccccc1)Nc1cccnc1Cl,–,–,–,84,–,–
CNC(=O)c1[nH]cnc1C(=O)Nc1ccc(C)cc1,–,–,–,–,–,–
CS(=O)(=O)Nc1ccc(-c2nc3ccccc3s2)cc1,·,–,·,·,–,·
Cc1ccc(-c2n[nH]c3c2C(c2cccs2)N(c2ccc(Cl)cc2)C3=O)cc1 (configuration not stated),·,–,·,·,–,·
COc1ccc(NC(=O)c2ccc3c(SCC(=O)O)c4c(nc3c2)CCCC4)c(OC)c1,-158.1,–,–,–,–,–
CCc1ccc(NC(=O)N(Cc2ccc(C)cc2)Cc2cccn2-c2nnc(N3CCCC3=O)s2)cc1,·,–,·,·,–,·
CCOc1ccc(NC(=O)C2CSC(c3ccncc3)=N2)cc1 (configuration not stated),-173,–,–,–,–,-120
O=C1CC(c2ccccc2)CC(O)=C1C=NCCc1ccccc1 (configuration not stated),–,–,84,–,–,–
CC(C)N(C)C1CCN(C(=O)Nc2ccc(Cl)cc2)CC1,-198.1,–,–,–,–,–
COc1ccc(C(=O)C=Cc2ccc3c(c2)OCO3)cc1OC,–,–,·,·,–,–
